# Shiga toxin inh: blocks Shiga toxin action in Vero cells | inhibition, % at 38.7 µM | AID 2315 | Vero cells, Shiga toxin protein synthesis inhibition reporter | actives 9.2% (n = 290,000); in the data active = inhibition mostly above about 28%, no sharp cut-off; inactive = mostly below about 43%; note: 0% is about no effect
# LmPK inh: LmPK (Leishmania mexicana) enzyme inhibition. purified LmPK, Kinase-Glo ATP luminescence, 1 h. Potency, µM (doses to about 57.5 µM), without a hit: at the highest dose activity change, negative = inhibition, actives largely listed as inhibitors. actives 0.37% (n = 290,000). AID 1721; note: potency is the fitted concentration of half-maximal effect; % is set by controls: 0 for no effect and ±100 for the full control effect
# Target sequence (Q27686 whole entry, looked up): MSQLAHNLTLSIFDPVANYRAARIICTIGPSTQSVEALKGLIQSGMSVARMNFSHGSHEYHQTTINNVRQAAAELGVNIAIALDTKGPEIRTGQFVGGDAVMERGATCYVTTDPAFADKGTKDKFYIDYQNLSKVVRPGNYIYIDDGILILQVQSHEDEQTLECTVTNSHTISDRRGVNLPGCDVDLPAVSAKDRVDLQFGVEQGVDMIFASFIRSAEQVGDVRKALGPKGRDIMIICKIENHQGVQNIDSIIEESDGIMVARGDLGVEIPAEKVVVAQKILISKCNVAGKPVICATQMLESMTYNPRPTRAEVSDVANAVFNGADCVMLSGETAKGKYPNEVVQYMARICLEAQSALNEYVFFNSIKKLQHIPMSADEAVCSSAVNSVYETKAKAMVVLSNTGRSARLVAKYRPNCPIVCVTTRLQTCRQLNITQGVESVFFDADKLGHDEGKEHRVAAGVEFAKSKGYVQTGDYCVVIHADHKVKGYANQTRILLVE
#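 qHTS format; LmPK 0.1 nM; substrates PEP 0.5 mM and ADP 0.1 mM. One-hour room-temperature incubation, then coupled luciferase luminescence; 0.5 nM enzyme wells mark activation.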
# Tb PYK inh: blocks Trypanosoma brucei pyruvate kinase. Q57TT1. TbPYK enzyme, Kinase-Glo Plus ATP luminescence, 45 min. Potency, µM (top dose mostly 76.8 µM), for the others: top-dose activity, negative = inhibition, usual class: inhibitors. actives 0.12% (n = 410,000); note: potency is the fitted concentration of half-maximal effect; % is set by controls: 0 for no effect and ±100 for the full control effect; nearly all actives have a fitted effect of over 50% in size
#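 Luminescence from Kinase-Glo Plus, added after a 45-minute room-temperature reaction, served as the end-point read-out. The enzyme and substrate were preincubated with compound before ADP (130 uM final) initiated turnover. Concentration-effect curves came from normalized qHTS data.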
# CHX counter: counter-screen hit for Shiga toxin inhibitors, cycloheximide; cell reporter, cycloheximide protein synthesis inhibition counterscreen; max response, %; actives 12% (n = 300,000); AID 2314; in the data active = max response mostly above about 13%, no sharp cut-off; inactive = mostly below about 14%; note: read at 38.3 µM for the half of the compounds with a filed dose; 0% is about no effect
# NS1 function inh: influenza NS1 inhibition; Potency, µM (doses to about 46.1 µM), without a hit: at the highest dose activity, positive = more growth; actives 0.4% (n = 270,000); calls by dose curve; note: potency is the fitted concentration of half-maximal effect; actives are rising curves; nearly all actives have a fitted effect of over 50% in size
#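 In this qHTS, NS1 from influenza A is expressed in budding yeast, where it slows growth. Cells are switched from glucose to 2% galactose medium (pH 6.0, -URA), treated with compound, and growth recovery is read at OD600.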
# SARS PLP yeast: inhibitors of SARS-CoV papain-like protease in yeast; S. cerevisiae expressing SARS-CoV PLpro, growth rescue; Potency, µM (top dose mostly 32.9 µM), inactives show at the highest dose activity, positive = growth rescue, most hits filed as activators; actives 0.19% (n = 330,000); calls by dose curve; note: potency is the fitted concentration of half-maximal effect; 0% is about no effect; nearly all actives have a fitted effect of over 55% in size
# * hit, by the source's call; ? = inconclusive; . = not tested or not shown; [ ] = dose if it differs, or a comment. The entries come from a sample that favours hits as a whole. Unless noted, calls come from the whole dose curve; as a rule, active = well fitted curve in the direction sought with a large enough effect; inconclusive = small, poorly fitted or top-dose-only effect, or another doubt; inactive = no such curve, though single readings can be large; an effect the other way counts as inactive or inconclusive.
SMILES,Shiga toxin inh,LmPK inh,Tb PYK inh,CHX counter,NS1 function inh,SARS PLP yeast
NC(=O)C1CCN(c2nc(-c3ccc4c(c3)OCCO4)cs2)CC1,.,.,-24.2%,.,.,4.6%
O=C(Nc1nnc(C2CCCCC2)s1)c1cccs1,21.8,0.8%,3.8%,28.4*,-15.1%,-8.0%
CC(=O)Nc1ccc(NC(=S)NC(=O)/C=C/c2ccco2)cc1,.,16.2%,-19.5%,-3.7,12.6%,4.9%
CC(=O)n1cc([C@@H]2C=C(C(=O)Nc3ccccc3)O[C@H](OCCCCO)C2)c2ccccc21,24.3*,-2.3%,1.1%,12.0,10.7%,-0.2%
NS(=O)(=O)c1cc(C(=O)OCC(=O)c2ccc3c(c2)OCCO3)ccc1Cl,59.4*,0.1%,9.4%,40.4*,8.9%,-0.1%
CC1=NN(c2ccccc2C(=O)O)C(=O)C1N=Nc1ccccc1 (centres undefined),13.7,1.2%,-1.1%,1.6,?,2.3%
O=C(CSc1nnc(Cc2ccccc2)o1)Nc1ccc2c(c1)OCO2,27.6,6.4%,-12.3%,38.1*,13.8%,15.3%
CCc1ccc(N/C(=N/c2nc(C)cc(C)n2)NC(C)=O)cc1,-1.6,-1.1%,1.1%,7.2,0.8%,-4.5%
COc1cccc(-c2cc(C(F)(F)F)n3ncc(C(=O)O)c3n2)c1,-13.6,3.6%,-7.1%,-2.4,6.2%,-6.3%
COc1cccc(-c2noc(COc3ccccc3Cl)n2)c1,.,.,-4.5%,.,.,.
CC(=O)c1c(C)[nH]c(C(=O)Nc2cc(F)ccc2C)c1C,-1.0,0.0%,4.5%,9.7,-24.1%,-8.7%
COc1cccc(NC(=O)CN(C)S(=O)(=O)c2cccs2)c1,.,.,-6.3%,.,.,.
O=c1oc2ccccc2cc1-c1nc(-c2ccccc2)no1,106.7*,-11.8%,4.3%,35.7*,-11.8%,2.8%
COc1ccc(-n2c(=O)c3c4c(sc3n(C)c2=O)CN(C(C)=O)CC4)cc1,.,.,0.5%,.,.,.
O=C(O)CCCC(=O)Nc1ccc(-n2ccc(C(F)(F)F)n2)cc1,-10.3,-2.6%,12.2%,-2.0,2.1%,-1.8%
NC(N)=NN=C(c1ccc(F)cc1)c1ccc(C(F)(F)F)cc1,.,.,-4.8%,.,.,.
CCOC(=O)c1ccc2[nH]c3ccccc3c2c1,63.1*,-0.8%,-2.7%,36.8*,-1.5%,-5.5%
CCOC(=O)Cc1cc(=O)n2[nH]c(-c3ccc(C)cc3)cc2n1,13.5,-9.0%,-5.1%,-1.2,13.3%,5.2%[6.58 µM]
CCCn1nc(NC(=O)c2cccs2)c2cc3cc(C)ccc3nc21,36.8*,2.5%,-6.6%,25.4*,-7.8%,-13.2%
CCOc1ccc(NC(=O)COC(=O)C2(C)CC2(Cl)Cl)c([N+](=O)[O-])c1 (centres undefined),45.1*,1.4%,-4.5%,18.4*,-1.6%,-11.2%
CCn1c2ccccc2c2nc3ccccc3nc21,-0.4,3.2%,-8.1%,8.7,-61.3%,-14.7%
CC(=O)Nc1ccc(NC(=O)c2ccccc2Br)cc1,.,.,6.2%,.,.,.
CCC(CC)c1nnc(NC(=O)C23CC4CC(CC(NC(C)=O)(C4)C2)C3)s1,-8.3,-5.3%,0.3%,-4.0,-2.7%,3.7%
COc1ccc(NC(=O)c2ccccc2F)cc1Cl,34.8*,?,4.3%,29.0*,-14.7%,-1.7%
O=C(O)c1cccc(NC(=S)NC(=O)c2cccc(OCc3ccccc3)c2)c1,38.5*,-0.7%,1.4%,14.4*,-2.4%,-0.4%
SMILES,Shiga toxin inh,LmPK inh,Tb PYK inh,CHX counter,NS1 function inh,SARS PLP yeast
CC(C)(C)C(=O)CSc1nnc(Nc2ccccc2)s1,51.2,-1.8%,1.7%,33.8*,.,1.1%
Cc1ccccc1/C=N/NC(=O)c1sccc1C,66.3*,?,-5.0%,37.8*,-2.8%,8.8%
Cc1ccc(-c2nc3cc(NC(=O)c4cc5ccccc5o4)ccc3o2)cc1,.,.,-1.3%,.,.,.
CCOc1ccc(C(=O)NCC(=O)Nc2ccc3c(c2)OCO3)cc1OCC,.,.,-2.3%,.,.,1.3%
CNC(=O)c1csc(-c2ccc(Cl)cc2)n1,46.7*,-7.2%,-2.0%,38.4*,-3.3%,-1.8%
COc1ccc(-c2noc(N3CCN(c4cccc(C)c4C)CC3)n2)cc1OC,.,.,1.0%,.,.,.
Cc1ccc(-c2csc(/C(C#N)=C/c3ccccc3Cl)n2)cc1,.,.,-1.7%,.,.,.
CCCC[C@@H]1CN=C(N)N1CC(C)(C)C,.,.,3.9%,.,.,.
CSCC(=O)NC1CCCc2c1cnn2-c1ccc(C)c(C)c1 (centres undefined),57.5*,-1.6%,1.8%,14.5,-9.1%,-1.5%
COc1ccc(/C=N/NC(=O)c2sccc2C)c2ccccc12,.,.,-0.8%,.,.,.
CCOc1ccc(C(=O)Nc2cccc(C(=O)O)c2C)cc1Cl,65.7*,-9.8%,-12.7%,31.5*,-5.8%,1.2%
COc1ccc(C(=O)NNC(=O)C2(C)CC2(Br)Br)cc1 (centres undefined),35.2*,3.4%,-8.7%,26.2*,-7.9%,-3.5%
Cc1ccc(NC(=O)c2ccc(Br)o2)c([N+](=O)[O-])c1,.,.,1.9%,.,.,.
Cc1cc(Cl)ccc1NNC(=O)CCc1ccccc1,12.6,0.6%,-1.7%,-2.2,-32.7%,0.3%
CC(=O)Nc1cccc(-c2ccnc3c2CC(C(=O)NCCN(C)C)O3)c1 (centres undefined),.,.,-1.8%,.,.,.
CNC(=O)c1cc(C)c(-c2ccccc2)s1,34.6,0.3%,-11.5%,45.7*,-58.7%,-36.6%
C/C=C(\C)C(=O)O[C@@H]([C@H](O)c1cc2ccc(=O)oc2cc1OC)C(C)(C)O,.,.,-1.6%,.,.,-1.8%
C/C(=N\NC(=O)c1ccccc1F)c1cccc(NC(=O)c2ccccc2)c1,52.0*,-4.4%,-2.3%,24.3*,7.3%,1.7%
COc1ccc(Nc2cc(Nc3ccccc3)ncn2)cc1,48.9*,0.0%,16.0%,31.4*,-2.2%,-2.8%
Cc1ccc(-c2csc(NC(=O)COC(=O)c3cccc(S(=O)(=O)N4CCOCC4)c3)n2)cc1,130.8*,-9.9%,4.1%,22.4*,-15.0%,-6.8%

# Compound activity from PubChem BioAssay.
